Experimental findings from PubChem BioAssay are described below.

Results filed as inconclusive are left out. Active and inactive are the calls of the source.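 Rule for the calls, unless noted: active = percent response above a set limit, the screen-wide mean plus 3 SD (cut at about 130% in these data); inactive = the rest.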

Test [1] in a line: rapamycin-like changes in RPL19A-GFP expression – cell-based, S. cerevisiae, multiplex flow cytometry, primary screen (AID 1862; in the data active = percent of DMSO control GFP below about 86%;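 note: lower values mimic rapamycin by blocking the RPL19A rise seen in DMSO cells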). As to conditions: S. cerevisiae RPL19A-GFP strain, flow cytometry fluorescence, 3 h; at 10 µM; stronger effect = lower value. On the technique in general: A flow cytometer gives signals particle by particle.
Test [2] is described as follows: TOR pathway GLN3 branch reporter MEP2-GFP changes – S. cerevisiae, multiplex flow cytometry, primary screen (AID 1867;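 active = GFP response, as percent of the DMSO control, above the screen-wide mean plus 3 SD, about 139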;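 note: median GFP channel fluorescence of barcode-gated MEP2-GFP cells measured by flow cytometry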). As to conditions: S. cerevisiae MEP2-GFP strain, 3 h, at 10 µM, stronger effect = higher value, 100% means same as DMSO wells.
The nature of test [3]: TOR pathway RTG branch CIT2 reporter changes – S. cerevisiae, GFP fusion, multiplex flow cytometry, primary screen (AID 1870).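 Note: barcoded CIT2-GFP strain pooled with four other GFP strains with rapamycin as positive control; median GFP fluorescence per well over plate mean of DMSO wells so 100% = DMSO.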 Conditions: S. cerevisiae CIT2-GFP expression, 3 h, at 10 µM, stronger effect = higher value.
Test [4] can be described thus: TOR pathway LAP4-GFP level changes – S. cerevisiae, multiplex flow cytometry, primary screen (AID 1873;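 active = GFP signal, as percent of the solvent control, above the screen mean plus 3 SD, about 149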). As to conditions: S. cerevisiae LAP4-GFP expression, 3 h, at 10 µM, stronger effect = higher value.
The nature of test [5]: yeast AGP1-GFP level changes, GLN3 branch – cell-based, multiplex flow cytometry, S. cerevisiae, primary screen (AID 1887;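 active = GFP signal above the screen-wide mean plus 3 SD, that is over about 124.5% of the solvent control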;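 note: AGP1-GFP fusion strain of S. cerevisiae within a five-strain barcoded multiplex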). Conditions: 3 h, at 10 µM, stronger effect = higher value.
Test [6] is described as follows: reduced mouse 2C T cell binding to pMHC/ICAM-1 vesicles – MLPCN validation set, flow cytometry, LFA-1/ICAM-1 modulator project, pilot screen (AID 2523;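 active = response below a set limit, under 55% cells CD8-positive and vesicle-bound, and CD8 cells' 90th-percentile brightness under 279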;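 for vesicle binding response: mean PE anti-B7-1 fluorescence of CD8+ cells relative to row control; 100% = QL9-loaded vesicles with DMSO vehicle in the same plate row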). As to conditions: 2C mouse CD8+ T cells, at 7 µM, stronger effect = lower value; double positive events: measured here: CD8+/vesicle+ event percentage.
The target in test [7] is Integrin beta-1 (Homo sapiens) + Integrin alpha-4 (Homo sapiens) (UniProt P13612+P05556). Briefly: alpha4beta1 integrin LIBS antibody binding reduction – U937 cells, HUTS-21 mAb, flow cytometry, validation set, VLA-4 allosteric modulator project, pilot screen (AID 2674;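 active = inhibition above 50%, about 3 SD of the validation set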;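 note: antibody binding induced by the VLA-4 ligand LDV present at three times its Kd; 0% = LDV ligand with antibody and no compound and 100% = antibody without LDV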). As to conditions: HUTS-21 LIBS mAb binding, at 6.7 µM, stronger effect = higher value, binding induced by LDV ligand.

The nature of test [8]: calorie-restriction mimetic ROS inhibitors, yeast – validation compound set, pilot screen (AID 2706;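 active = superoxide response below 65% of plate, a cut near 3 SD across the whole screen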;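 note: yeast exposed to compound for one week at 30 degrees C before staining; 100% = mean of all compound wells on the same plate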). Conditions: S. cerevisiae aging, superoxide DHE fluorescence; at 10 µM; stronger effect = lower value.
Test [9] concerns the target Beta-adrenergic receptor kinase 1 (Homo sapiens) (UniProt P25098). The experiment in a line: GRK2 binders displacing RNA aptamer, biochemical, validation, human GRK2, bead flow cytometry (AID 488806;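 active = aptamer binding inhibition above 30%, about 3 SD of noise from non-fluorescent compounds; inactive = inhibition at or below 30%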). Conditions: bead-bound GRK2, FAM-aptamer displacement, at 10 µM, stronger effect = higher value.
In test [10] the target is Beta-2 adrenergic receptor (Homo sapiens) (UniProt P07550). Briefly: agonist-induced loss of surface beta2AR – cell-based, FAP fluorogen, flow cytometry, validation set, pilot screen (AID 504459;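 active = percent response above 42, roughly 3 SD of non-fluorescent test compounds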;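 note: agonist-driven loss of surface beta2AR via internalization measured by FAP dye flow cytometry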). As to conditions: Am2.2-beta2AR cells, at 10 µM, stronger effect = higher value.
For test [11], the target named is AP-2 complex subunit beta (Homo sapiens) (UniProt P63010). Briefly: beta-arrestin/AP2 interaction blockers – biochemical, validation set, GST-AP2 beads, flow cytometry, pilot screen (AID 504541;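 active = inhibition above 54%, about 3 SD of non-fluorescent compounds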;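 note: AP2 carries R879A mutation and is captured from E. coli lysate; bead-bound FITC arrestin peptide fluorescence measuring arrestin peptide binding to AP2; 0% = DMSO wells and 100% = excess unlabeled arrestin peptide control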). Conditions: FITC arrestin peptide, at 10 µM, stronger effect = higher value, AP2 beta2 appendage fragment, R879A mutant.
Test [12] is described as follows: cytosolic pH regulators acting via V-ATPase – S. cerevisiae, pHLuorin, HTS validation (AID 504600; in the data active = response above about 15%;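 note: plate controls were DMSO for no effect and reference compound for full effect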). Conditions: V-ATPase proton transport, at 10 µM, stronger effect = higher value.
In test [13] the test system is anti-desmoglein-3 scFv antibody binding to human DSG3. The experiment in a line: blockers of pathogenic pemphigus antibody–desmoglein-3 binding – biochemical, validation compound set, bead-based, flow cytometry, pilot screen (AID 588368;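 active = binding below the plate cutoff, the plate median minus 3 SD, with a reading above zero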;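 note: signal is the median channel fluorescence of bead-bound GFP antibody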). As to conditions: Protein G beads, DSG3-Fc, scFv-GFP binding, at 10 µM, stronger effect = lower value.
Test [14] can be described thus: Nile Red efflux blockade in pump-expressing yeast – validation compound set, multiplex, phenotypic, pilot screen (AID 588506;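 active = efflux inhibition above 0.42, the validation set average plus 4 SD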;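 note: Nile Red retained in cells so higher fluorescence means more efflux inhibition; 0 = negative control wells and 1 = enniatin B 25 µM full block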). As to conditions: S. cerevisiae pump-expressing triplex, Nile Red efflux flow cytometry; at 10 µM; stronger effect = higher value; the pumps come from Candida albicans.
Test [15] concerns the target ATP-binding cassette sub-family B member 6 (Homo sapiens) (UniProt Q9NP58). Briefly: blockers of ABCB6-driven porphyrin uptake – K562-ABCB6 cells, flow cytometry, validation set, pilot screen (AID 588550;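 active = inhibition above the screen-wide mean plus 3 SD, about 51%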;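 note: 0% = DMSO wells and 100% = benzethonium chloride 70 µM positive control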). Conditions: K562-ABCB6 porphyrin accumulation, 1 h, at 10 µM, stronger effect = higher value.
Test [16] in a line: AML differentiation inducers, ER-HoxA9 marrow cells – cell-based, GFP/MAC1 double positive, flow cytometry, validation set, primary screen (AID 588685;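 active = differentiation response of at least 50%, scaled between solvent and reference control, from cells with both markers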;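 note: compound exposure lasts four days before antibody staining and flow analysis; 0% = DMSO wells and 100% = 5 µM fulvestrant positive control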). As to conditions: stronger effect = higher value, normalized: vehicle 0, fulvestrant 100.

AP-2 complex subunit beta (Homo sapiens), sequence (P63010 whole entry, looked up, the tested form may be a part, one chain of several): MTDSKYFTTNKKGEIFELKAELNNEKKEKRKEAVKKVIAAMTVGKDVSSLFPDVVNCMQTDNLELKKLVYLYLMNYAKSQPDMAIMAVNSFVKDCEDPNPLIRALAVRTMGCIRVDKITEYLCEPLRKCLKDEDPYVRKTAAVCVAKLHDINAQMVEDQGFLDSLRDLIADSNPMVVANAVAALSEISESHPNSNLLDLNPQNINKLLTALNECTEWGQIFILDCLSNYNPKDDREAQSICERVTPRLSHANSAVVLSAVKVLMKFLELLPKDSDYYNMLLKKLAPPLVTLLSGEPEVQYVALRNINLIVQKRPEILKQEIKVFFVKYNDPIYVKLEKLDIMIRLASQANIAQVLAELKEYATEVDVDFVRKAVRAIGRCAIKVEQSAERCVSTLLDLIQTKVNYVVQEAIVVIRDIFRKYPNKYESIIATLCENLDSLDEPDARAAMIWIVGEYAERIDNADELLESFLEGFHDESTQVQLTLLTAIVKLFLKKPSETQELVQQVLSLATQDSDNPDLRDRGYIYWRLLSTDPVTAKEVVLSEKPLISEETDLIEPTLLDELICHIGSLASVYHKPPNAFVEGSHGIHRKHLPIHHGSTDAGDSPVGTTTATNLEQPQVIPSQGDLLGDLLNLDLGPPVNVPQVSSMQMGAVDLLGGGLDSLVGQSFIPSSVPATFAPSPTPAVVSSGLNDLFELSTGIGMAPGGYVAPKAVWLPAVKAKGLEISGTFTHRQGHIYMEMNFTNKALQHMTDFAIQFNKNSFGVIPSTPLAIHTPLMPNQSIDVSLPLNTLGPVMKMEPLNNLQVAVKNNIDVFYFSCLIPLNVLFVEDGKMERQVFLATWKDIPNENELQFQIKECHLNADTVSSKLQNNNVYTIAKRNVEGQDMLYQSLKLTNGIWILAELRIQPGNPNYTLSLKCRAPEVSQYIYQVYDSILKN
ATP-binding cassette sub-family B member 6 (Homo sapiens), sequence (Q9NP58 whole entry, looked up): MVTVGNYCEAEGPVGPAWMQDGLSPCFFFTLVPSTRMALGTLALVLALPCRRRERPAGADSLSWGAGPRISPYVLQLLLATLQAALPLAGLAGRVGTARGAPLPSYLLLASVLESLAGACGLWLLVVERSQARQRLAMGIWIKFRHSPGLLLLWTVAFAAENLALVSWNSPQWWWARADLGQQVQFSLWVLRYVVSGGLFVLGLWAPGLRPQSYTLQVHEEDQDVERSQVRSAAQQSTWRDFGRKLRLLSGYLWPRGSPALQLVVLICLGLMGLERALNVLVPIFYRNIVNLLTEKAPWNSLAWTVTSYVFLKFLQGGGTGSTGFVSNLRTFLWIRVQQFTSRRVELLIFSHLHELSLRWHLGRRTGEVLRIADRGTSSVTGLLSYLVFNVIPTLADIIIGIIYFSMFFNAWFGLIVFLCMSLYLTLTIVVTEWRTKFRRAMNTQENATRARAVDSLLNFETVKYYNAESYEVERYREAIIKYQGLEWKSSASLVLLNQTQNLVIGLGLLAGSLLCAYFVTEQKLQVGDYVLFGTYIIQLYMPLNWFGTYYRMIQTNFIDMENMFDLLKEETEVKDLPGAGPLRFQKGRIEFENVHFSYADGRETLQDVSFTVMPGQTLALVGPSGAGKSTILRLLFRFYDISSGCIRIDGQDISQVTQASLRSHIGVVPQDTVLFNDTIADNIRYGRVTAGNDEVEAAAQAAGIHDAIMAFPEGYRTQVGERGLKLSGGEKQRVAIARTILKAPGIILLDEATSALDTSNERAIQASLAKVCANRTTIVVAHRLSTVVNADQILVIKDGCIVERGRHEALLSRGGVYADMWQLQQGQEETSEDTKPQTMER
Beta-2 adrenergic receptor (Homo sapiens), sequence (P07550 whole entry, looked up): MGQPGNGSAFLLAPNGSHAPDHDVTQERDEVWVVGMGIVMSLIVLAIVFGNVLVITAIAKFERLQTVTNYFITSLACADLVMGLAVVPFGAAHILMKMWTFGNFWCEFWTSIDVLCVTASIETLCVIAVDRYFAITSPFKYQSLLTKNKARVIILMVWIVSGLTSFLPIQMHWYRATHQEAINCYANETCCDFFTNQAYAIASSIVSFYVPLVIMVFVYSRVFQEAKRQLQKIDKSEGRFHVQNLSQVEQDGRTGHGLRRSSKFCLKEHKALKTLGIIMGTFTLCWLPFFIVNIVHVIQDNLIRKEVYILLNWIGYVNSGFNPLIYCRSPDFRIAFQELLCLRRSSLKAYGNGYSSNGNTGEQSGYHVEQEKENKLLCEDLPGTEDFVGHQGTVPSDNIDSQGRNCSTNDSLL
Beta-adrenergic receptor kinase 1 (Homo sapiens), sequence (P25098 whole entry, looked up): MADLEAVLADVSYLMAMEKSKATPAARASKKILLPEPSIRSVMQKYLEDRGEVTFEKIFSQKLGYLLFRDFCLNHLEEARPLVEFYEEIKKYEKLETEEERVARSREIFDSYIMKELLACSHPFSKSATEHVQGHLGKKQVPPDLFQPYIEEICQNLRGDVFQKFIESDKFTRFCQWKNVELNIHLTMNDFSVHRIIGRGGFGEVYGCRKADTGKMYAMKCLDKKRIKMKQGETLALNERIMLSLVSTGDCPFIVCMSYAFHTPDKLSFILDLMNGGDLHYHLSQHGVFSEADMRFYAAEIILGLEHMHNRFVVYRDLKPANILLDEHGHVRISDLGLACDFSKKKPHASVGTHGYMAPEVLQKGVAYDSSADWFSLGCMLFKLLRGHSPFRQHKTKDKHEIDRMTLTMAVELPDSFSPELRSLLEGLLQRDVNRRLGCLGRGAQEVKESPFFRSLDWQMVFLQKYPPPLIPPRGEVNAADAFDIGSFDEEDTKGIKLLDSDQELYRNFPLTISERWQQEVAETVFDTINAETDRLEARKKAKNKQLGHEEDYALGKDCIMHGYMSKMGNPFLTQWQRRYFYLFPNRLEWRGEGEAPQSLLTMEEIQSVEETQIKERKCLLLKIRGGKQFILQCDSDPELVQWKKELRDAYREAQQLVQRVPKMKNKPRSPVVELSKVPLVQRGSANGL
Integrin beta-1 (Homo sapiens) + Integrin alpha-4 (Homo sapiens), sequence (P05556 whole entry, looked up): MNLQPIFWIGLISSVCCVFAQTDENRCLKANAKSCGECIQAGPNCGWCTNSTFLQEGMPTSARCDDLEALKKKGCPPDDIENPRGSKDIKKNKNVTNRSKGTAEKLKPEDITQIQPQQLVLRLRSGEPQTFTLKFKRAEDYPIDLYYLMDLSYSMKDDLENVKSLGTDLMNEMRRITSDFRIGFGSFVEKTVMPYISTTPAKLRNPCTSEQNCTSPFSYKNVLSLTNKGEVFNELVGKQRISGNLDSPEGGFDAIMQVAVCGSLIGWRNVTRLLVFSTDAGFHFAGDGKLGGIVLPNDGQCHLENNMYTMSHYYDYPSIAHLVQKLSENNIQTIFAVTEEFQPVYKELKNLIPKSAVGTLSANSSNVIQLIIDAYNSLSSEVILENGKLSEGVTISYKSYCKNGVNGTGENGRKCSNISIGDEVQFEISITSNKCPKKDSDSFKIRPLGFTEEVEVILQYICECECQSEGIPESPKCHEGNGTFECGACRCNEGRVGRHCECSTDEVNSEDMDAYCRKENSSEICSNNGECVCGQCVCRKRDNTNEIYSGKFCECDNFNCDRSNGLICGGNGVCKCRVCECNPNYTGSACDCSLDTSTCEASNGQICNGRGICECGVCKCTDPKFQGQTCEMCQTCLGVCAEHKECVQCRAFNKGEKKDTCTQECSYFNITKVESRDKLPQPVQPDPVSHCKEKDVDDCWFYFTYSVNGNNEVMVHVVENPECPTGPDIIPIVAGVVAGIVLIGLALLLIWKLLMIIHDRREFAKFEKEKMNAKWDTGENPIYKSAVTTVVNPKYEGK
Integrin beta-1 (Homo sapiens) + Integrin alpha-4 (Homo sapiens), sequence (P13612 whole entry, looked up): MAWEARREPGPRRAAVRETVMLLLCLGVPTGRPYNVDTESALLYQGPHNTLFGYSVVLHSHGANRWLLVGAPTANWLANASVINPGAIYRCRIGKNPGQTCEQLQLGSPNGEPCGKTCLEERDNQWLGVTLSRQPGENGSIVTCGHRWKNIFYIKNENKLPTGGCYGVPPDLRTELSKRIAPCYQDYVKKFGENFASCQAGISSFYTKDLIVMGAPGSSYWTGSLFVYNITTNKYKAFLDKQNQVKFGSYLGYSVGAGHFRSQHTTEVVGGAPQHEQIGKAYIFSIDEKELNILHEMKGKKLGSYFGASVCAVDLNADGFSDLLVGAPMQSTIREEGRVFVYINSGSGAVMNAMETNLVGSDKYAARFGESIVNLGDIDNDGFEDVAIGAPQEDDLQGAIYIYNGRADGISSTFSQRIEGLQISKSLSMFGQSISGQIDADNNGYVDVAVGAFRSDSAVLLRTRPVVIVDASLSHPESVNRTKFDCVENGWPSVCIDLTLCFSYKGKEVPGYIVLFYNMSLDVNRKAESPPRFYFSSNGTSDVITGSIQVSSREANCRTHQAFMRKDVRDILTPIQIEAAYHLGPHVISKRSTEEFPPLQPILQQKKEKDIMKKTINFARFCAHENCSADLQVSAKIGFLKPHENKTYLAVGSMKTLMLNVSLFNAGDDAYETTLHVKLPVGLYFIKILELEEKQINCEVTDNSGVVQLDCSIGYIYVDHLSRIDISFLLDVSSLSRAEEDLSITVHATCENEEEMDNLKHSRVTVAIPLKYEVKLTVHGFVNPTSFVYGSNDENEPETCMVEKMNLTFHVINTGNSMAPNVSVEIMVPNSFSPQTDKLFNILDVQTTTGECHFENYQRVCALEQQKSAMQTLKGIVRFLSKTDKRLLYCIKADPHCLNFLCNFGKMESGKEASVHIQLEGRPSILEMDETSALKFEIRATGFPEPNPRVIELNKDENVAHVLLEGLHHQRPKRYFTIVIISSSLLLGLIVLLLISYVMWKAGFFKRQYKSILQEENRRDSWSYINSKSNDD

By inhibition is commonly meant the relative decrease from the control value, in per cent. As for `S=C(NCCOCCOCCNC(=S)Nc1ccccc1)Nc1ccccc1`, in [1], the percent of DMSO control GFP was 98.6% (inactive). The values for the GFP response vs DMSO in test [2] and in [4] were 103% (inactive) and 108% (inactive), respectively. The percent response of DMSO control in test [3] is 86.3% (inactive). Also, in test [5], the GFP response, % of DMSO was 97.4% (inactive). Besides, the double positive events in [6] amounted to 64.8%. For the same compound, in test [6], the vesicle binding response is 250% (inactive). Moreover, the figures for the inhibition in test [7], in test [11] and in test [15] were -22.3% (inactive), -17% (inactive) and 4% (inactive), respectively. In addition, the superoxide response (% of plate) in test [8] is 134% (inactive). Also, the aptamer binding inhibition in [9] is 3% (inactive). For the same compound, the response is 2.38% (inactive) in test [10] and 6.24% (inactive) in test [12]. In addition, the binding (% of control) in test [13] is 99.9% (inactive). In test [14], the efflux inhibition (fraction of control) is 0.55 (active). Further, the differentiation response in test [16] is 5.6% (inactive).
Consider `O=C(Nc1cccc(Oc2c(F)c(F)c(F)c(F)c2F)c1)N1C[C@@H]2C[C@@H](C1)c1cccc(=O)n1C2`, for which, in test [1], the percent of DMSO control GFP was 100% (inactive). Also, the GFP response vs DMSO in [2] is 101% (inactive); in test [4], 98% (inactive). The percent response of DMSO control in test [3] was 101% (inactive). Also, the GFP response, % of DMSO in test [5] is 101% (inactive). In [6], this compound had a double positive events of 63.7%. Moreover, the vesicle binding response in [6] is 215% (inactive). Moreover, the values for the inhibition in [7], in test [11] and in test [15] were 15.1% (inactive), -6.11% (inactive) and -6% (inactive), respectively. Besides, the superoxide response (% of plate) in test [8] was 104% (inactive). For the same compound, the aptamer binding inhibition in test [9] was 2% (inactive). Besides, the response in [10] is -14.9% (inactive); in [12], 0.72% (inactive). For the same compound, the binding (% of control) in [13] is 88% (inactive). The efflux inhibition (fraction of control) in test [14] is -0.35 (inactive). Further, the differentiation response in test [16] is 7.09% (inactive).
Take `C=CCC1(Cl)C(=O)C(Cl)=C(N2CCOCC2)C1(OC)OC` (stereo not given): the percent of DMSO control GFP in [1] is 101% (inactive). Also, the GFP response vs DMSO in test [2] is 94.1% (inactive); in [4] it was 99.1% (inactive). Further, the percent response of DMSO control in [3] is 108% (inactive). Besides, the GFP response, % of DMSO in test [5] was 95.2% (inactive). In test [6], this compound yielded a double positive events of 59.1%. The vesicle binding response in test [6] was 167% (inactive). Further, the inhibition in [7] is -4.52% (inactive); in [11], -0.19% (inactive); in [15], 8% (inactive). The superoxide response (% of plate) in test [8] was 102% (inactive). Besides, in [9], the aptamer binding inhibition is 2% (inactive). In addition, the figures for the response in test [10] and in test [12] were -2.88% (inactive) and -0.35% (inactive), respectively. The binding (% of control) in test [13] was 98.9% (inactive). Moreover, the efflux inhibition (fraction of control) in test [14] was -0.21 (inactive). The differentiation response in test [16] was -4% (inactive).
In the case of `CCOCCCNCc1cn(-c2ccc(F)cc2F)nc1-c1ccccc1C`, the percent of DMSO control GFP in test [1] is 103% (inactive). The GFP response vs DMSO in [2] is 98.3% (inactive); in [4] it was 93.3% (inactive). Moreover, in [3], the percent response of DMSO control is 109% (inactive). For the same compound, the GFP response, % of DMSO in test [5] is 102% (inactive). In addition, in test [6], the double positive events was 61.9%. Besides, the vesicle binding response in test [6] was 200% (inactive). Moreover, the figures for the inhibition in test [7], in test [11] and in test [15] were -1.49% (inactive), 14.5% (inactive) and -10% (inactive), respectively. Further, the superoxide response (% of plate) in test [8] is 101% (inactive). Further, the aptamer binding inhibition in test [9] was 1% (inactive). The response in test [10] was -8.93% (inactive); in test [12], 4.59% (inactive). Also, the binding (% of control) in test [13] was 94.2% (inactive). Also, the efflux inhibition (fraction of control) in [14] is -0.07 (inactive). The differentiation response in [16] is -1.71% (inactive).
In the case of `CC(=O)CCc1c(C)c2cccc(C)c2[nH]c1=O`, the percent of DMSO control GFP in test [1] is 104% (inactive). For the same compound, the values for the GFP response vs DMSO in test [2] and in test [4] were 99.6% (inactive) and 97.4% (inactive), respectively. Also, in test [3], the percent response of DMSO control was 103% (inactive). Besides, the GFP response, % of DMSO in test [5] is 98.8% (inactive). Further, in [6], the double positive events worked out at 56.4%. The vesicle binding response in test [6] is 269% (inactive). Further, the inhibition was -9.98% (inactive) in [7], -3.21% (inactive) in test [11] and 9% (inactive) in [15]. The superoxide response (% of plate) in test [8] was 105% (inactive). Moreover, the aptamer binding inhibition in [9] is 1% (inactive). Besides, the results for the response in test [10] and in test [12] were -3.42% (inactive) and -0.84% (inactive), respectively. Moreover, in test [13], the binding (% of control) is 95.5% (inactive). In test [14], the efflux inhibition (fraction of control) was -0.03 (inactive). Moreover, in test [16], the differentiation response was -18.4% (inactive).
